Test results: PubChem BioAssay (NCATS)
Records with an inconclusive call do not appear. Active and inactive are the calls of the source. The call rests on the fitted dose curve; in most records, active means well fitted inhibition curve with a large enough effect; inconclusive means small, poorly fitted or top-dose-only effect; inactive means flat fitted curve, though single readings scatter.

Columns and labels:
Assay in all cases: qHTS profiling for inhibitors of Plasmodium falciparum proliferation (AID 504749); further: nearly all actives have a fitted effect of over 60% in size
Conditions in all cases: P. falciparum in erythrocytes, SYBR Green DNA, 72 h; series mostly up to 28.7 µM
CP217 = test system: CP217
Method in brief: (§1)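 Readout was DNA-dye fluorescence from lysed cultures, ex 485/em 535 nm. Parasitized red cells had grown 72 h with compound; data scaled between 0.29 uM artemisinin and DMSO wells and corrected using vehicle-only plates.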

CP237 = test system: CP237
Method in brief: as §1

CP238 = test system: CP238
Method in brief: as §1

CP247 = test system: CP247
Method in brief: as §1

CP250 = test system: CP250
Method in brief: as §1

CP252 = test system: CP252
Method in brief: as §1

CP256 = test system: CP256
Method in brief: as §1

CP260 = test system: CP260
Method in brief: as §1

CP262 = test system: CP262
Method in brief: as §1

CP265 = test system: CP265
Method in brief: as §1

Measured: Potency
Potency means the concentration at half of the fitted maximal effect.

CCCCCCCCCCCCCCC[C@H](O)[C@H](N)CO
inactive: all assays above

CN1C2CCC1CC(OC(c1ccccc1)c1ccccc1)C2 (stereo not given)
inactive: CP238 | CP265

CC(O)C(O)[C@H]1CNc2nc(N)[nH]c(=O)c2N1 (stereo not given in full)
inactive: all assays above

CC(C)NC[C@H](O)COc1ccc(CC(N)=O)cc1
inactive: all assays above

CCCCCCCCCCCCCCCCCCOC[C@H](COP(=O)([O-])OCC[N+](C)(C)C)OC
not listed: CP260
inactive: all other assays above

c1ccc(C2CN3CCSC3=N2)cc1 (stereo not given)
active: CP237 3.98 µM | CP260 10 µM | CP265 4.47 µM
inactive: CP262
